# Active and inactive are the calls of the source.
# Legend:
# [1] = test system: PRMT1 (protein arginine N-methyltransferase 1); experiment: PRMT1 binders on small-molecule microarrays, primary screen, biochemical, small-molecule microarray, 635 nm fluorescence (AID 1088); conditions: small-molecule microarray binding, higher = more signal;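 note: binding of Prmt1 protein to compounds spotted on small-molecule microarray slides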
# [2] = yeast growth modulation, basal conditions, primary screen, YJM789 clinical isolate, OD600, 24 h (AID 1089);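 note: growth of clinical yeast isolate S. cerevisiae YJM 789 seeded 1000 cells per well; test concentration not given here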; conditions: S. cerevisiae YJM789 growth, higher = more signal, called active from +8 up or from −8 down
# [3] = fission yeast growth modulation, primary screen, strain 972, OD600, 24 h, no modulator (AID 1090);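 note: basal condition with compound alone and no growth modifier present; test concentration not given here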; conditions: S. pombe 972 growth, higher = more signal, called active from +8 up or from −8 down
# [4] = S. cerevisiae growth modulation with rapamycin, primary screen, strain BY4716, OD600, 96 h (AID 1091); conditions: higher = more signal, called active from +8 up or from −8 down; note: test concentration not given here
# [5] = biological target: Torsin-1A-interacting protein 2 (Homo sapiens) (UniProt Q8NFQ8); experiment: LULL1 binders on small-molecule microarray, primary screen, cell lysate, human LULL1 lysate, 635/667 nm fluorescence (AID 1092); conditions: hLULL1 lysate binding, 635 nm fluorescence, higher = more signal;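 note: probe is lysate of COS7 cells overexpressing human LULL1; score merges per-feature 667 nm fluorescence with signal-to-noise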
# Chain of Torsin-1A-interacting protein 2 (Homo sapiens) (Q8NFQ8 whole entry, looked up): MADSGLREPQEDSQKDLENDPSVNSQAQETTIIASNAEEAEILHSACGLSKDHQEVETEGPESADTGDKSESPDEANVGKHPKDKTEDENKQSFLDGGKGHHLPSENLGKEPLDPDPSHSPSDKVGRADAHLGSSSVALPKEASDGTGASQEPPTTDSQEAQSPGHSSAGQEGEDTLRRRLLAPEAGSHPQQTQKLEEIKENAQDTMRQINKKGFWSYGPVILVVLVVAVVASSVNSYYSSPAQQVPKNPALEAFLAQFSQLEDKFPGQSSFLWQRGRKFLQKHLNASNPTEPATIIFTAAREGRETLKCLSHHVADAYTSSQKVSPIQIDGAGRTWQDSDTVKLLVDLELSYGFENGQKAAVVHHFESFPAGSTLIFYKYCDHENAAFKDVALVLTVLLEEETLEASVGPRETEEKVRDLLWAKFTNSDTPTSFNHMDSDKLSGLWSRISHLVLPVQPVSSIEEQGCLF
# [6] = E. coli growth modulation, two-sided OD650, primary screen, E. coli filamentation project, strain DRC41, 24 h (AID 1093); conditions: OD650, 24 h, higher = more signal, called active from +8 up or from −8 down;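 note: MC1000 strain lacking acrAB efflux and sulA so SOS filamentation is blocked; test concentration not given here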
# [7] = small-molecule microarray binders of probe aLefty2, primary screen, biochemical, biotinylated probe, 635/667 nm fluorescence (AID 1094); conditions: higher = more signal;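 note: score merges spot fluorescence near 667 nm with spot signal-to-noise ratio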
# [8] = test system: Noggin (protein binding on small-molecule microarray); experiment: Noggin binders on small-molecule microarray, primary screen, biochemical, 635/667 nm fluorescence (AID 1095); conditions: 635 nm fluorescence, higher = more signal;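 note: score merges 667 nm feature fluorescence with signal to noise over triplicate slides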
# [9] = biological target: Neurogenic locus notch homolog protein 3 (Homo sapiens) (UniProt Q9UM47); experiment: NOTCH3 binders on small-molecule microarray, primary screen, biochemical, 635/667 nm fluorescence (AID 1096); conditions: NOTCH3 binding, 635 nm fluorescence, higher = more signal
# Chain of Neurogenic locus notch homolog protein 3 (Homo sapiens) (Q9UM47 whole entry, looked up): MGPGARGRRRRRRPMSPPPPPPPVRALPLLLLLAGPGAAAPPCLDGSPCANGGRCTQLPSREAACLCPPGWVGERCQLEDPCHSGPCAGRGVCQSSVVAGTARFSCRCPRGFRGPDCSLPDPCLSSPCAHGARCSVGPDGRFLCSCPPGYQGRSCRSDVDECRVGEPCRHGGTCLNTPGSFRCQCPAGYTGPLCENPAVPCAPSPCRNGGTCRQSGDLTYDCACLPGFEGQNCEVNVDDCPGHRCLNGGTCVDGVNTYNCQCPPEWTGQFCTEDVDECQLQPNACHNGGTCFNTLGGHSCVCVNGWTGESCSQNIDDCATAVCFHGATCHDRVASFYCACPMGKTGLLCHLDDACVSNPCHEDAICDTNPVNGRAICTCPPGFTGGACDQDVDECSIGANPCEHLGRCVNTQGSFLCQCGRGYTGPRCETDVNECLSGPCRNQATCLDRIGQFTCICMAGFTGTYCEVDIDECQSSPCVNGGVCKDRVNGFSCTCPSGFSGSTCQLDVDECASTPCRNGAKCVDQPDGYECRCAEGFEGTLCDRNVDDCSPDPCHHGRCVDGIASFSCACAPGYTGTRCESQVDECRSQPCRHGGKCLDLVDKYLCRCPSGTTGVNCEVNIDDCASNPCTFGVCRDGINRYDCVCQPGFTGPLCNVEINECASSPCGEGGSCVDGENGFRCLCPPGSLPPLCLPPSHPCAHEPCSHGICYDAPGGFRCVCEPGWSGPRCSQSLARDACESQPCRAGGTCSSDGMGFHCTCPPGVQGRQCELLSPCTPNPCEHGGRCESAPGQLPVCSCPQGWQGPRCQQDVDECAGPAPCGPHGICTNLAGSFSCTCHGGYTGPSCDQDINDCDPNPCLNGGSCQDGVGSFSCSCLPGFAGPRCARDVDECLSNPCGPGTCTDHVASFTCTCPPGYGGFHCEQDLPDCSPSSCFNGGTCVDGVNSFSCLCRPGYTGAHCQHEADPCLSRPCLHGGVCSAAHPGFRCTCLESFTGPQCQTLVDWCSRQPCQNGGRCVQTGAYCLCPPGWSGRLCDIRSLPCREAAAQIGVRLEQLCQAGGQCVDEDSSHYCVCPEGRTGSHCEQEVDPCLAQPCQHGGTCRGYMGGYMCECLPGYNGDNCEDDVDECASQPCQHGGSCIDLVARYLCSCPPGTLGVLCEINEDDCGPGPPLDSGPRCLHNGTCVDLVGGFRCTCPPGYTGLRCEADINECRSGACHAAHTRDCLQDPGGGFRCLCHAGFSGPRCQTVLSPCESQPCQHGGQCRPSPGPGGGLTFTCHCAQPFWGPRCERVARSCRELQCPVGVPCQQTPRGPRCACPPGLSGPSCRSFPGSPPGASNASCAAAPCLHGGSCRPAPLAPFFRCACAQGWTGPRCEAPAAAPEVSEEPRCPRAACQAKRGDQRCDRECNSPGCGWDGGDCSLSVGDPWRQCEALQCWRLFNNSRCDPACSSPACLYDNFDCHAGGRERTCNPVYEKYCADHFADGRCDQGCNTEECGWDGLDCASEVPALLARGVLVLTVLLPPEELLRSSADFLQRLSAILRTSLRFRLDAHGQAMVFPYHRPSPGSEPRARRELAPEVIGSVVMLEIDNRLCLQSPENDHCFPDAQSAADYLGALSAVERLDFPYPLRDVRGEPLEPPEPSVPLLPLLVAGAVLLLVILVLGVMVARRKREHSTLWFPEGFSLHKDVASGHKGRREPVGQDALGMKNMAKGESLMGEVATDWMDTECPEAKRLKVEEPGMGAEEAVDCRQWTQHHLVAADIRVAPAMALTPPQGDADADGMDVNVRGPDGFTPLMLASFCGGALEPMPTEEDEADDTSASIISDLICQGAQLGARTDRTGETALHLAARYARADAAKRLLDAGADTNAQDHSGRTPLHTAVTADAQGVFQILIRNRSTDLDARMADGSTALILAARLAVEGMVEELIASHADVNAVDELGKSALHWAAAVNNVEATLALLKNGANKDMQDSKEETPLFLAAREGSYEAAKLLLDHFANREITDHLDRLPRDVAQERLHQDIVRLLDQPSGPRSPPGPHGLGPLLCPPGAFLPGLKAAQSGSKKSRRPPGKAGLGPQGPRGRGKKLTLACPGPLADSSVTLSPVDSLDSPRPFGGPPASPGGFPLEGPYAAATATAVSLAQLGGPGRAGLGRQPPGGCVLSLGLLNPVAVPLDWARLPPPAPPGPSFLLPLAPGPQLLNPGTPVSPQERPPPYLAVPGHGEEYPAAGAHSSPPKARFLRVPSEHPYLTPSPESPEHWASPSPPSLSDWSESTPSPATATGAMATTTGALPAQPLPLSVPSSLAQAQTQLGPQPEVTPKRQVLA
# [10] = small-molecule microarray binders of probe aEGFR, primary screen, biochemical, biotinylated probe, 635/667 nm fluorescence (AID 1097); conditions: higher = more signal;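 note: probe is a biotinylated anti-EGFR antibody binding compounds printed on slides; score combines fluorescence near 667 nm and signal to noise of each spot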
# [11] = test system: Plasmodium falciparum Sir2 (PF13_0152, Sir2A); experiment: pfSir2 binders on small-molecule microarrays, primary screen, biochemical, small-molecule microarray, 635 nm fluorescence (AID 1098); conditions: small-molecule microarray binding, fluorescence 635 nm; higher = more signal;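 note: score merges spot fluorescence intensity with its signal-to-noise ratio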
# [12] = small-molecule microarray binders of probe aDKK1, primary screen, biochemical, biotinylated probe, 635/667 nm fluorescence (AID 1099); conditions: higher = more signal;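 note: score merges 667nm spot fluorescence with signal to noise across triplicate slides; reference of the scale not given here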
# [13] = small-molecule microarray binders of probe aCHRDL2, primary screen, biochemical, biotinylated probe, 635/667 nm fluorescence (AID 1100); conditions: higher = more signal
# [14] = splicing luciferase reporter signal modulators, primary screen, spliceosome inhibition project, cell-based, HEK293, splice +/- reporter (AID 1101); conditions: luminescence, 24 h, higher = more signal, called active from +8 up or from −8 down;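 note: HEK293 cells carrying a splicing-competent luciferase reporter gene; test concentration not given here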
# [15] = biological target: Fibroblast growth factor 10 (Homo sapiens) (UniProt O15520); experiment: FGF10 binders on small-molecule microarrays, primary screen, biochemical, small-molecule microarray, 635 nm fluorescence (AID 1102); conditions: FGF10 binding, fluorescence 635 nm, higher = more signal
# Chain of Fibroblast growth factor 10 (Homo sapiens) (O15520 whole entry, looked up): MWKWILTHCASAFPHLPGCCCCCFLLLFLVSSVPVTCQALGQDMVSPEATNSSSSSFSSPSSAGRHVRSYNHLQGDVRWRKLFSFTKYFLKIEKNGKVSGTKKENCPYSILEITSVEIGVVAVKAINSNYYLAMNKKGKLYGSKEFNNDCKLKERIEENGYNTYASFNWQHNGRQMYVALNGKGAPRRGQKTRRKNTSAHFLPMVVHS
# [16] = test system: glycogen synthase kinase-3 (GSK3A per assay name; protocol says GSK3B); experiment: GSK3 binders on small-molecule microarrays, primary screen, biochemical, small-molecule microarray, 635 nm fluorescence, GSK3A (AID 1103); conditions: small-molecule microarray binding, fluorescence 635 nm; higher = more signal; note: the record names both GSK3A and GSK3B
# [17] = biological target: Epidermal growth factor receptor (Homo sapiens) (UniProt P00533); experiment: EGFR binders on small-molecule microarrays, primary screen, biochemical, small-molecule microarray, 635 nm fluorescence (AID 1104); conditions: EGFR binding, higher = more signal;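 note: score merges 667 nm emission intensity with spot signal to noise over triplicate slides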
# Chain of Epidermal growth factor receptor (Homo sapiens) (P00533 whole entry, looked up): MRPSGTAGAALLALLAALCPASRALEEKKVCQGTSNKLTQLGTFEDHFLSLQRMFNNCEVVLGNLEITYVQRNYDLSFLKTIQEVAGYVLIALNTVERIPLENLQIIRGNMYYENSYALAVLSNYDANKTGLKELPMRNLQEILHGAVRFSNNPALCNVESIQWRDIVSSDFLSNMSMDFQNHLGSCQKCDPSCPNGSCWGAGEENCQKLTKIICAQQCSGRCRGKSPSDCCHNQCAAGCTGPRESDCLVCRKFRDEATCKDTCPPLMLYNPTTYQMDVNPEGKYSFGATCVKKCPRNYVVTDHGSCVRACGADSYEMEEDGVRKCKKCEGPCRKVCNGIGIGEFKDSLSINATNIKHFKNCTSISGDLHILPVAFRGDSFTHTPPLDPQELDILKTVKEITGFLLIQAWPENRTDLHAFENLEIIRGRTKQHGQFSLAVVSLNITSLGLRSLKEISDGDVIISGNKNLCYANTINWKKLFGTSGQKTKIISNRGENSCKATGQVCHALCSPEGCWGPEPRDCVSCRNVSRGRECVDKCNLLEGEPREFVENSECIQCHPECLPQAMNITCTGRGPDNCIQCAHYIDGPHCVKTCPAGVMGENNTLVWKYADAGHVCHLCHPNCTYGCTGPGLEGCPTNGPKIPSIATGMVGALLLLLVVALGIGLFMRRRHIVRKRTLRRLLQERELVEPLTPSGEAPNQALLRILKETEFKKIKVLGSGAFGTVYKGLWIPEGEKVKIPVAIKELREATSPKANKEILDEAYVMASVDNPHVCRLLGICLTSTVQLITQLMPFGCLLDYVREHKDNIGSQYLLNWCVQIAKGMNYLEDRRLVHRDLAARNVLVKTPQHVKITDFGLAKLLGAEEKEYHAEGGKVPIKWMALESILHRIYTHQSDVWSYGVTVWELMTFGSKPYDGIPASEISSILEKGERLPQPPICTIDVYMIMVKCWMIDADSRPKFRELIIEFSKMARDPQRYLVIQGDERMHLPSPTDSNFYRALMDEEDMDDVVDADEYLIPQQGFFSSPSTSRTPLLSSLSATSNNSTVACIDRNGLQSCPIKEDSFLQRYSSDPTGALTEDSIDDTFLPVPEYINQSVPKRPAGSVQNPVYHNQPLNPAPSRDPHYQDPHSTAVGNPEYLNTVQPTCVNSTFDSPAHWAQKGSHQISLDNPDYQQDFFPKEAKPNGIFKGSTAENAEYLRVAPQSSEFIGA
# [18] = biological target: Follistatin-related protein 3 (Homo sapiens) (UniProt O95633); experiment: FSTL3 binders on small-molecule microarrays, primary screen, biochemical, small-molecule microarray, 635 nm fluorescence (AID 1105); conditions: FSTL3 binding, higher = more signal;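 note: score merges emission near 667 nm and signal to noise per printed spot across three slides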
# Chain of Follistatin-related protein 3 (Homo sapiens) (O95633 whole entry, looked up): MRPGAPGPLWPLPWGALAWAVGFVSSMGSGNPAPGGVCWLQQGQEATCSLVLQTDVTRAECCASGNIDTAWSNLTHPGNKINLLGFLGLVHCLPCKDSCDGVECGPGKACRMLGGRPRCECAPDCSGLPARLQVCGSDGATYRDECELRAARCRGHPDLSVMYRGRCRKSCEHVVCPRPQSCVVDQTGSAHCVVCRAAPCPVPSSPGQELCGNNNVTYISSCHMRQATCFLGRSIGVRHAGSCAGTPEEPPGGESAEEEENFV
# [19] = biological target: Dickkopf-related protein 1 (Homo sapiens) (UniProt O94907); experiment: DKK1 binders on small-molecule microarrays, primary screen, biochemical, small-molecule microarray, 635 nm fluorescence scan (AID 1106); conditions: DKK1 binding, higher = more signal;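 note: score merges emission near 667 nm with signal to noise over three replicate slides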
# Chain of Dickkopf-related protein 1 (Homo sapiens) (O94907 whole entry, looked up): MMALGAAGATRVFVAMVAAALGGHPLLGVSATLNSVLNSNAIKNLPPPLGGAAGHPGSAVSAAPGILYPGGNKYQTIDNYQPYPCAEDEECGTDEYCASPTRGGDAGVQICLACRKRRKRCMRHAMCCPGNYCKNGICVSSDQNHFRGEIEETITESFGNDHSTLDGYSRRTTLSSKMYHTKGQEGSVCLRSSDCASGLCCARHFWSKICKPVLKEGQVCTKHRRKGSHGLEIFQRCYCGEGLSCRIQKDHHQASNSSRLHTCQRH
# [20] = test system: Inhibin beta A chain (activin A); experiment: INHBA (activin A) binders on microarrays, primary screen, biochemical, small-molecule microarray, 635 nm fluorescence scan (AID 1107); conditions: small-molecule microarray binding, higher = more signal;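 note: mouse activin A protein probed at 4.33 µg/mL on printed slides; score merges bound-protein fluorescence near 667 nm with spot signal-to-noise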
Compound,composite z-score [1],z-score [2],z-score [3],z-score [4],composite z-score [5],z-score [6],composite z-score [7],composite z-score [8],composite z-score [9],composite z-score [10],composite z-score [11],composite z-score [12],composite z-score [13],z-score [14],composite z-score [15],composite z-score [16],composite z-score [17],composite z-score [18],composite z-score [19],composite z-score [20]
NC(N)=NCCCn1cc(CNC(=O)[C@@H](N)Cc2ccccc2)nn1,0.605,0.567 (inactive),-0.627 (inactive),-0.933 (inactive),1.14,-1.08 (inactive),0.0616,0.743,0.179,0.0221,1.23,0.174,0.34,0.292 (inactive),0.697,0.0853,-0.38,1.36,0.0571,0.9
O=C1C2C=CC(C(O)c3ccccc3)N(Nc3ccccc3F)C2C(=O)N1c1ccccc1 (stereo not given),0.101,0.181 (inactive),0.815 (inactive),0.285 (inactive),2.61,-0.106 (inactive),-0.0381,-0.0199,0.023,-0.067,0.797,-0.168,0.24,-0.245 (inactive),0.311,-0.178,0.223,0.341,0.0646,0.626
C=C(/C(=C/C[C@@H](OC(C)=O)c1cccc(OCCO)c1)c1cc(C(=O)OC)ccc1OC)C(C)C,1.07,-0.373 (inactive),0.114 (inactive),-0.87 (inactive),1.69,0.251 (inactive),0.0347,0.575,0.666,-0.0987,0.628,0.153,-0.0171,-0.0584 (inactive),0.855,-0.298,-0.122,0.533,-0.35,0.632
COCCOC(=O)N1C(=O)[C@@]2(c3cc(C#Cc4ccc(OC)cc4)ccc31)[C@H](C(=O)Nc1nc3ccccc3s1)[C@H]1C(=O)O[C@H](c3ccccc3)[C@H](c3ccccc3)N1[C@@H]2c1ccc(OCCO)cc1,1.56,3.34 (inactive),2.1 (inactive),4.58 (inactive),1.02,0.575 (inactive),-0.0699,1.54,1.13,0.0311,0.557,-0.135,-0.571,-0.653 (inactive),1.37,1.28,0.654,1.38,0.901,0.0865
C=CCC(OC(C)=O)[C@@H]1[C@@H](N(Cc2ccc(-c3cccc(C(F)(F)F)c3)o2)C(=O)c2ccc(C)cc2)c2cc(OCCCO)ccc2N1C(=O)c1ccc2ccccc2c1 (stereo not given in full),0.128,0.488 (inactive),0.668 (inactive),0.742 (inactive),0.407,1.14 (inactive),-0.138,0.485,0.313,-0.125,0.178,-0.149,0.155,-0.619 (inactive),0.298,-0.461,-0.0161,0.443,0.217,1.01
O=C(NCC(F)(F)F)[C@@H]1c2ccccc2C(=O)N(Cc2ccccc2C(F)(F)F)[C@H]1c1ccc(CO)cc1,0.928,-0.268 (inactive),-0.205 (inactive),-0.503 (inactive),1.28,0.31 (inactive),-0.062,-0.416,-0.258,-0.274,1.78,0.757,0.805,-0.335 (inactive),-0.141,-0.677,-0.79,-0.604,-0.377,0.547
NC(=O)NCC#Cc1ccc2c(c1)[C@]1(C(=O)N2)[C@H](C(=O)NC[C@H](O)c2ccccc2)[C@H]2C(=O)O[C@H](c3ccccc3)[C@H](c3ccccc3)N2[C@@H]1c1ccc(OCCO)cc1,0.889,2.75 (inactive),0.682 (inactive),3.73 (inactive),1.21,1.63 (inactive),0.156,-0.0728,0.0556,-0.0078,0.0395,0.72,0.879,0.822 (inactive),0.566,0.0382,-0.464,0.0489,-0.246,1.04
COCCCNC(=O)[C@]1(CCS(=O)(=O)c2ccccc2)N=C(c2ccc(OCCCO)cc2)O[C@@H]1c1ccccc1N=[N+]=[N-],1.38,0.371 (inactive),0.61 (inactive),3.42 (inactive),2.93,0.464 (inactive),0.106,-0.122,0.349,0.287,1.47,1.1,0.698,0.409 (inactive),1.16,1.29,0.151,0.735,-0.262,0.963
CCOC(=O)c1ccc(NC(=O)O[C@H]2[C@H](OC(=O)Nc3ccc4c(c3)OCO4)[C@@H](OC(=O)Nc3ccc4c(c3)OCO4)[C@@H](OC)O[C@@H]2CO)cc1,1.53,1.38 (inactive),2.29 (inactive),7.12 (inactive),3.27,1.15 (inactive),0.119,1.07,1,0.0815,1.41,0.164,0.157,-0.616 (inactive),1.4,1.33,0.308,1.49,0.624,0.51

# From PubChem BioAssay
